# TEAD-YAP inh: TEAD-YAP interaction inhibition, primary screen, TEAD-YAP interaction inhibitor project, luminescence, HEK-TIYL cells | inhibition, % at 9.12 µM | 640,000 tested, 1.4% active | TEAD-Gal4/YAP UAS-luciferase luminescence; in the data active = inhibition above about 32%;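 also: 0% = median of test compound wells and 100% = reference inhibitor wells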
# MITF primary: MITF inhibitors, primary screen, biochemical, AlphaScreen, human. inhibition, % at 2.6 µM. AlphaScreen MITF homodimerization, bead proximity signal. Microphthalmia-associated transcription factor (Homo sapiens), O75030. AID 1259374, 2018. 650,000 tested, 0.91% active; in the data active = inhibition above about 50%;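 also: 0% = vehicle wells with protein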
# GPR151 activ: activators of human GPR151, primary screen, cell-based, PathHunter beta-arrestin, luminescence | G-protein coupled receptor 151 (Homo sapiens), Q8TDV0 | PathHunter beta-arrestin GPR151 cells | activation, % at 11.2 µM | 650,000 tested, 1% active | AID 1508602, 2020; in the data active = activation above about 4.9%;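 also: 0% = median of compound wells and 100% = cells with positive control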
# FBW7 activator: FBW7 E3 ligase activators, primary screen, biochemical, AlphaScreen, human. AlphaScreen FBW7–phospho-cyclin E peptide binding, activator screen. normalized activity (activation), % at 26.1 µM. 650,000 tested, 0.13% active. AID 1259310, 2017; in the data active = normalized activity above about 1.9%;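 also: purified mutant Fbw7 with reduced substrate affinity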
# GPR151 conf act: GPR151 activators, triplicate retest, confirmation, cell-based, PathHunter beta-arrestin, luminescence. shares compounds with GPR151 activ. GPR151 PathHunter beta-arrestin cells, 90 min; % of EA-reagent control over plate median. activation, % at 11.2 µM. 6,700 tested, under 10 active. AID 1508609, 2020;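 active = mean percent activation across replicates above the confirmation screen cutoff of 4.91%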
# GPR119 counter: GPR119 activators in beta-arrestin cells, counter-screen for GPR151 activator project, cell-based, PathHunter beta-arrestin, luminescence, triplicate; shares compounds with GPR151 activ; 90 min; 0 = compound-well median, 100 = enzyme-acceptor control; activation, % at 11.2 µM; 6,700 tested, 0.3% active; AID 1508611, 2020;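 active = mean percent activation in the counterscreen above 29.09%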;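 also: counterscreen on off-target GPR119 to flag nonselective hits from the GPR151 activator screen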
# Target sequence (Q8TDV5 whole entry, looked up): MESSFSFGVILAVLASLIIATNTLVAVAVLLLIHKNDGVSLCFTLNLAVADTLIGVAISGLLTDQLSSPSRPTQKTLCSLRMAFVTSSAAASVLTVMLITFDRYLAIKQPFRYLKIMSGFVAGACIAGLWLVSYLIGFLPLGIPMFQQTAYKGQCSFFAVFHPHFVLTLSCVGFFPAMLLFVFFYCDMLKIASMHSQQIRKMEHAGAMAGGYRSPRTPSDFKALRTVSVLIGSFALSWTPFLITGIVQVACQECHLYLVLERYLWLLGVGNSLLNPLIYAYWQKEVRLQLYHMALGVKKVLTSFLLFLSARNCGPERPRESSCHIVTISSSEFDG
# An asterisk follows results filed as active; · = no result given; ! = a repeat was not active. This is a sample that favours compounds with a hit; in the whole collection about 3.5% have one here.
SMILES,TEAD-YAP inh,MITF primary,GPR151 activ,FBW7 activator,GPR151 conf act,GPR119 counter
COc1ccc(OCC(=O)N2CCN(C(=O)c3ccccc3)CC2)cc1,-3,9,8.4*,0,0,10
COc1ccc(/C=C(/C#N)c2nc3ccccc3[nH]2)cc1,-51,2,-2,0,·,·
Nc1nonc1-c1noc(-c2ccccc2F)n1,-41,3,-2,0,·,·
O=C(CSc1ccccc1)Nc1cc(Cl)ccc1O,7,-7,-2,0,·,·
CN(Cc1ccco1)S(=O)(=O)c1ccc(C(=O)Nc2ccccc2Cl)cc1,0,7,1,0,·,·
Cc1cccc(C(=O)N2CCN3C(=O)[C@@H](Cc4ccc(O)cc4)NC(=O)[C@H]3C2)c1,7,10,0,0,·,·
O=C(NCSC1=NCCS1)c1ccccc1,-10,1,8.2*,0,0,5
O=C(NCc1ccco1)c1cccc(NC2=NC3CS(=O)(=O)CC3S2)c1 (centres undefined),-5,-2,-1,0,·,·
CSC(=N)N,5,-1,11*!,0,-1,4
CC(C)c1ccc(Cn2ccc3c4c(N)nc(NC5CC5)nc4ccc32)cc1,·,-4,6.5*,0,6.5*,106*
Cc1cc(-c2ccccc2)nc(N2CCC(C(=O)NCc3cccs3)CC2)n1,-7,-16,10*,0,0,13
Cc1ccc(/C=N/NC(=O)c2cccc(F)c2)cc1,-38,2,0,0,·,·
c1ccc2c(c1)nnn2CNc1ccc2nnnn2n1,-8,-1,4,0,·,·
CC(C)NC(=O)CSc1nnc(-c2cccnc2)n1CCc1ccccc1,4,6,9.5*,0,2,13
Cc1cc(Br)cc(Cl)c1OCCCNCCN(C)C,-4,-22,1,1,·,·
COc1ccc(NC(=O)CSc2nc(N)c3c(C)c(C)sc3n2)cc1OC,10,-6,-1,0,·,·
O=C(NCCN1CCOCC1)c1cccc(-c2ccc(N3CCOCC3)nc2)n1,-1,-7,2,0,·,·
C=CCc1cccc(Cl)c1OCCCN1CCN(C)CC1,2,19,-1,0,·,·
CCCNC(=O)CSc1nc2ccccc2n1CC(=O)NC1CCCC1,-8,-27,7.8*,0,0,-2
CCN(CC)C(=O)C1CCCN(c2nccc(NCc3cccc(C(F)(F)F)c3)n2)C1 (centres undefined),17,7,2,0,·,·
CC1CCN(c2nc3c(c(=O)[nH]2)CCN(Cc2cccc4nccnc24)C3)CC1,5,-6,7.4*,0,1,6
COCCNC(=O)CN(C(=O)CCC(=O)Nc1nccs1)c1ccc2c(c1)OCO2,1,-4,7.3*,0,1,11
CCOC(=O)c1nc(N)nc(Nc2ccccc2)n1,9,15,11*,-1,0,1
COc1ccc(C2CC(=O)N3CN(Cc4ccccc4)CSC3=C2C#N)cc1 (centres undefined),6,8,5.8*,0,-1,-12
COc1ccc(C(=O)NCC(=O)OCC(=O)Nc2ccc(C#N)cc2)cc1,-3,10,-2,0,·,·
COC(=O)c1ccc2c(=O)n(Cc3ccc(C(=O)NC4CCCC4)cc3)c(=S)[nH]c2c1,-4,-12,0,0,·,·
C=CCNC(=O)CN1CCN(C(c2ccccc2)c2ccccc2)CC1,10,44,6.2*,0,0,-1
CCOc1ccc2ccccc2c1C(=O)NCc1ccccn1,-8,15,21*,0,0,2
